Bioassay records deposited in PubChem BioAssay by National Center for Advancing Translational Sciences (NCATS).
GLP1R ag: GLP-1 receptor (human) agonism; P43220; HEK293 GLP-1R CRE-luciferase, luminescence, 4-6 h; cells express a hypersensitive GLP-1R form; Potency, µM (titrated, usually from 45.6 µM), for the others: at the highest dose activation, usual class: activators; 380,000 tested, 0.007% active; further: % of control where 0% means no effect
Target sequence (P43220 whole entry, looked up): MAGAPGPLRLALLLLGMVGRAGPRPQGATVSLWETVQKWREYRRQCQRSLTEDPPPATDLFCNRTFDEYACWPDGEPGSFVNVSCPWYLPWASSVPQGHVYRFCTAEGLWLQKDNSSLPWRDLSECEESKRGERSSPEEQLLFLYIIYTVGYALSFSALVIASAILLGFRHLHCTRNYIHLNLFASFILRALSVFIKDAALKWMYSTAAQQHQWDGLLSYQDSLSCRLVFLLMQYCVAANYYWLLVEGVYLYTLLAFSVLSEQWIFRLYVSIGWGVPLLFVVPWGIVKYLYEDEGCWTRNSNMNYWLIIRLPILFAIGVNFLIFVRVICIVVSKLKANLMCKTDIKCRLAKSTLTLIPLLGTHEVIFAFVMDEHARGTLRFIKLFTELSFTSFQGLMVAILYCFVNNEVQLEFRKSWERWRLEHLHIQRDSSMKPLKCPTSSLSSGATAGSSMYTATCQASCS
GLP1R inv ag: acts as inverse agonist at human GLP-1 receptor; Potency, µM (doses to about 38.3 µM), inactives show top-dose activity change, negative = inhibition, actives largely listed as inhibitors; 410,000 tested, 1.6% active; AID 624417; P43220; HEK293 GLP-1R CRE-luciferase, luminescence, 24 h; GLP-1R form is constitutively active; further: on the % scale 0 is the no-effect control and ±100 the full control effect; nearly all actives have a fitted effect of over 55% in size
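Seeding at 200 cells/uL, 12 h culture, 24 hr compound treatment, then luciferase reagent and a luminescence read; cells are HEK293 stably expressing a constitutively active GLP-1R plus cAMP-responsive luciferase.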
GLP1R cytotox: cytotoxicity counter-screen for GLP-1 receptor inverse agonists | HEK293 cAMP-luciferase reporter cells, luminescence, 24 h | Potency, µM (doses to about 38.3 µM), without a hit: at the top dose activity change, negative = inhibition, actives largely listed as inhibitors | 410,000 tested, 0.13% active | AID 624418;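 further: loss of luciferase light is scored as toxicity; on the % scale 0 is the no-effect control and ±100 the full control effect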
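Step one: seed cells (200 cells/uL, DMEM with 10% Nu serum, 1% pen-strep). Step two: 12-hour incubation at 37 deg C. Step three: pin 23 nL compound, incubate 24 hr. Step four: add luciferase reagent, read luminescence 12 min later.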
The depositor's hits bear a star; ? = inconclusive; / = no result given; [ ] = remark or other dose. Hits are enriched below; roughly 1.7% of the tested compounds scored in any of these assays. The call rests on the fitted dose curve; in most records, active means well fitted curve in the direction sought with a large enough effect; inconclusive means small, poorly fitted or top-dose-only effect, or another doubt; inactive means no such curve, though single readings can be large; an effect the other way counts as inactive or inconclusive. Potency means the concentration at half of the fitted maximal effect.

SMILES	GLP1R ag	GLP1R inv ag	GLP1R cytotox
Cc1cccn2cc(CSc3nnc(Nc4ccc(C(C)C)cc4)s3)nc12	5%	10µM*	-11%
C#CCN(C[C@@H]1[C@@H](OC(=O)NC2CCCC2)[C@@H](OC(=O)NC2CCCC2)Cn2c(=O)ccc(=O)n21)S(=O)(=O)c1ccc(C)cc1	-16%	?	?
CCOC(=O)c1c(NC(=O)C2COc3ccccc3O2)sc2c1CC(C)(C)NC2(C)C (stereo not given)	5%	3.2µM*	-28%
COc1ccc(C(=O)Nc2ccccc2)cc1NC(=O)c1cccs1	13%	-12%	-2%
C/C(=N\NC(=S)Nc1cccc(C)c1)c1cc2ccccc2o1	15%	9%[7.66 µM]	?
Cc1ccc(-c2ccc(CN3C(C)C(=O)N(Cc4cn(CC5CCCCC5)nn4)CCS3(=O)=O)cc2)cc1 (stereo not given)	4%	?	-10%
CCOC(=O)Cc1ccc(NC(=O)Nc2cccc(OCc3cc(=O)n4cc(C)ccc4n3)c2)cc1	/	2%	-10%
Cn1cc(C(=O)NS(=O)(=O)Nc2ccc(Br)cn2)c2ccccc21	-3%	27%	4%
CCC(C)NCC(=O)Nc1cc(S(=O)(=O)N(CC)c2ccccc2)ccc1Cl (stereo not given)	6%	?	-3%
Cc1cccc(C2=NN(c3ccccc3)[C@@H](C(=O)N3CCOC3=O)[C@@H]2c2ccc(Cl)cc2)c1	-1%	?	51%
CCCC1([C@H](O)C/C=C/[C@H]2[C@H](O)CC(=O)[C@@H]2CCCCCCC(=O)OC)CCC1	15%	/	/
O=S(=O)(c1ccccc1)c1nc(-c2ccco2)oc1NCCN1CCOCC1	10%	5%	-7%
CCCc1ccc(S(=O)(=O)NCC2CCCN2CC)cc1 (stereo not given)	-1%	-25%	-7%
OC(c1ccccc1)(c1ccc(F)cc1)C(c1ccccc1)N1CCOCC1 (stereo not given)	-12%	7.9µM*	-32%
CCN(CC)C(=O)C1CCCN(c2ccc([N+](=O)[O-])cc2/C=N/NC(=O)c2cccc(Br)c2)C1 (stereo not given)	-13%	2µM*	-19%
COc1cccc(Cc2nc3ccccc3nc2SCC(=O)N2CCCCC2C)c1 (stereo not given)	-5%	?	-1%
COc1ccc(OC)c(C2c3c(-c4ccc(Br)cc4)n[nH]c3C(=O)N2c2ccc(Cl)cc2)c1 (stereo not given)	-5%	3%	2%
CCCNC(=O)C1(C)CCCN(C(=O)c2ccccc2OC)C1 (stereo not given)	2%	19%	1%
CCC(C)c1ccc(O)c(NC(=S)NC(=O)c2cccs2)c1 (stereo not given)	9%	8.9µM*	-14%
COc1ccc(C(=O)C=Cc2ccc3c(c2)OCO3)cc1OC	14%	104%	3%
O=S1(=O)c2ccc(Br)cc2N2CCC[C@H]2CN1Cc1ccccc1	13%	4µM*	?
COc1cc(C(=O)OCC(=O)c2c(N)n(C)c(=O)n(C)c2=O)ccc1OCCC(C)C	11%	13%[7.66 µM]	-2%[7.66 µM]
CCOC(=O)[C@]12CCCC=C1N(Cc1ccccc1)C(=O)[C@H](CC(=O)N1CCCC1)C2	/	3%	1%
O=C(CSc1n[nH]c(-c2ccccn2)n1)Nc1ccccc1	-6%	-23%	-21%
C#C[C@@]1(O)CC[C@@H]2[C@H]3CCC4=C/C(=N\O)CC[C@H]4[C@@H]3CC[C@]21CC	19%	/	/
SMILES	GLP1R ag	GLP1R inv ag	GLP1R cytotox
COc1ccc(C2c3c(ncn(CCCO)c3=N)Oc3ccc4ccccc4c32)cc1 (stereo not given)	19%	?	?
CN(C)CCNc1ncnc2c1ncn2[C@H]1CN(Cc2ccncc2)C[C@@H](CO)O1	-2%	-17%	0%
O=C(CSc1nnc(Cc2cccs2)n1-c1ccccc1)NC1CCCCC1	-3%	1.4µM*	-15%
S=C(c1ccc(-c2ccc(Cl)cc2Cl)o1)N1CCCC1	-3%	2%	1%
Cc1ccsc1/C=N\NC(=O)c1n[nH]c2c1CCC2	-21%	2.8µM*	?
O=C(CCc1ccc(S(=O)(=O)NC2CCCCC2)cc1)N(Cc1ccccc1)Cc1ccccc1	-4%	8.9µM*	-1%
COc1cccc(NC(=O)CSc2nc3c(sc4ccccc43)c(=O)n2CCCN2CCCC2)c1	15%	10µM*	?
O=[N+]([O-])c1ccc(Oc2ccc(N=C=S)cc2)cc1	-7%	/	/
COc1cc(CN2CC(=O)N(c3ccc(C)cc3)C2=S)cc(OC)c1OC	-1%	-18%	1%
CCOc1ccc(Nc2nc(NCC3CCCO3)c3ccccc3n2)cc1 (stereo not given)	2%	3.5µM*	?
